Most compounds without a hit are left out; they make up all but 4.3% or so of the library.
ADAM17 inh – inhibits human ADAM17; AID 720648; P78536; recombinant ADAM17, EDANS/DABCYL FRET peptide cleavage; hit rate 0.83% among 370,000; inhibition, % at 6.95 µM;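 active means inhibition above the mean of compounds lying between control limits plus 3 SD, set per campaign, cut at about 8.5% in these data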;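 further: 0% = DMSO-only wells as the low control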
Target sequence (P78536 215-824 limits assumed): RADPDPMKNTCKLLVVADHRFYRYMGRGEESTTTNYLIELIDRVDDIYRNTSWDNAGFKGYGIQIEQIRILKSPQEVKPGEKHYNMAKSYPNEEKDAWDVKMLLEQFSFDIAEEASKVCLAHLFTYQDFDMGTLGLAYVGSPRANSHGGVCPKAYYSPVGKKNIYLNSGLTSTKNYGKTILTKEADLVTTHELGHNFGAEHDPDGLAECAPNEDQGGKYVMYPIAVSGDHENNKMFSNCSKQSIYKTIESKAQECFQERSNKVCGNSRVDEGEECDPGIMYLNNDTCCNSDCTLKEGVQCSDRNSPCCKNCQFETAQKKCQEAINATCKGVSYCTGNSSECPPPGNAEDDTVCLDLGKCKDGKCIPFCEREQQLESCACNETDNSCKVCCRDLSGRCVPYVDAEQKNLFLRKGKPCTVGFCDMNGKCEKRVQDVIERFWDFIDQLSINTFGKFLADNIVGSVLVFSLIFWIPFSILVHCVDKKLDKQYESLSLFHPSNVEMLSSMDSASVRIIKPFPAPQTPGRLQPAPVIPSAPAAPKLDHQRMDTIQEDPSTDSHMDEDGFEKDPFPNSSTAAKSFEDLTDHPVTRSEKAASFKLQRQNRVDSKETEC
NR3A LBD binder – NR3A (human) ligand-binding domain modulation | NR3A LBD differential scanning fluorimetry, Tm shift; 0% = protein alone, 100% = glycine-bound protein | Tm shift relative to glycine control, % at 25 µM | hit rate 2.5% among 340,000;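 active means melting temperature shift of at least 10% of the positive control shift, at one fixed dose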
sPLA2-III inh – Blocks human group III sPLA2 activity; Q9NZ20; inhibition, % at 12.2 µM; AID 743126; QFRET BODIPY PC-A2 liposome hydrolysis, fluorescence; hit rate 0.56% among 370,000;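 active means inhibition above mean plus 3 SD of compounds lying within the high and low control bounds, cut at about 19% in these data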;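 further: 0% = median of test compound wells and 100% = no enzyme DMSO wells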
FAS TE block – FAS thioesterase (human) inhibition | P49327 | recombinant FAS-TE, OMFH fluorogenic substrate, fluorescence endpoint | hit rate 0.67% among 360,000 | inhibition, % at 15 µM;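 active means compounds whose normalised, plate-corrected inhibition of enzyme fluorescence in the single-dose primary screen is 50% or more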;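 further: 0% = DMSO with enzyme and 100% = substrate without enzyme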
ADAM10 inh – ADAM10 inhibition, QFRET primary screen; O14672; recombinant ADAM10, EDANS/DABCYL FRET peptide cleavage, 3 h; AID 720582; hit rate 0.62% among 370,000; inhibition, % at 7 µM;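 active means inhibition above a per-campaign cutoff equal to the mean of compounds falling between control-based bounds plus 3 SD, cut at about 20% in these data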;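 further: 0% = DMSO wells while the 100% control is not disclosed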
The depositor's hits bear a star.

For CC(C)Oc1cccc(NC(=O)c2cccn(Cc3ccc4c(c3)OC(F)(F)O4)c2=O)c1 the results were ADAM17 inh 0, NR3A LBD binder 7, sPLA2-III inh 3, FAS TE block 47 and ADAM10 inh -3.
`c1ccc(C2OCCN3CCCCC23)cc1` (stereo unspecified) gave ADAM17 inh -3, NR3A LBD binder 11*, sPLA2-III inh 4, FAS TE block -16 and ADAM10 inh -1.
For CN1CN(c2ccccc2)C2(CCN(CCCSc3ccccc3NC(=O)/C=C/c3ccccc3)CC2)C1=O the results were ADAM17 inh 14*, NR3A LBD binder -3, sPLA2-III inh -13, FAS TE block 14 and ADAM10 inh 8.
For CSCCC(c1nnnn1C(C)(C)C)N1CCC2(CC1)C(=O)NCN2c1ccccc1 (stereo unspecified) the results were ADAM17 inh 0, sPLA2-III inh -1, FAS TE block 4 and ADAM10 inh -10.
COC(=O)C1=C(c2ccc(F)cc2F)C[C@@H]2CC[C@H]1N2C(=O)NCc1ccc(F)cc1 was read as ADAM17 inh -3, NR3A LBD binder -1, sPLA2-III inh 2, FAS TE block 0 and ADAM10 inh 76*.
COC(=O)C[C@]1(C(=O)OC)CN(C#N)N(c2ccc(Cl)cc2)C12c1ccccc1-c1ccccc12 was read as ADAM17 inh 7, NR3A LBD binder 2, sPLA2-III inh -11, FAS TE block 15 and ADAM10 inh 31*.
For CCCCn1nnnc1C(c1cccc2ccccc12)N1CCC2(CC1)C(=O)NCN2c1ccccc1 (stereo unspecified) the results were ADAM17 inh 0, sPLA2-III inh 2, FAS TE block 22 and ADAM10 inh -8.
For Cc1cccc(NP(=O)(Oc2ccccc2F)Oc2ccccc2F)c1C the results were ADAM17 inh 3, NR3A LBD binder 24*, sPLA2-III inh -13, FAS TE block 28 and ADAM10 inh 15.
CCC(C)NC(=O)c1c(N)n(Cc2ccc3c(c2)OCO3)c2nc3ccccc3nc12 (stereo unspecified) was read as ADAM17 inh -23, NR3A LBD binder 15*, sPLA2-III inh -6, FAS TE block 19 and ADAM10 inh -80.
`O=c1[nH]c(=S)n(-c2ccccc2F)c(O)c1C=NCc1ccco1` gave ADAM17 inh -1, NR3A LBD binder 14*, sPLA2-III inh -1, FAS TE block -8 and ADAM10 inh 4.
Screening O=c1[nH]c(=O)n(CC2CCCO2)c(O)c1/C=C1\C=Nc2ccccc21 (stereo unspecified) returned ADAM17 inh -2, NR3A LBD binder -1, sPLA2-III inh -5, FAS TE block -4 and ADAM10 inh -4.
`c1ccc(Cn2nnnc2C2CN=C(c3ccccc3)c3ccccc3N2)cc1` (stereo unspecified) gave ADAM17 inh -3, sPLA2-III inh -3 and ADAM10 inh -1.
`O=c1[nH]c2ccccc2n1C1CCN(Cc2ccc(-c3[nH]c4cc5ncnc5cc4nc3-c3ccccc3)cc2)CC1` gave ADAM17 inh -45, sPLA2-III inh -20, FAS TE block -7 and ADAM10 inh -165.
For CCC(C)NC(=O)c1c(N)n(CC2CCCO2)c2nc3ccccc3nc12 (stereo unspecified) the results were ADAM17 inh inactive, NR3A LBD binder -20, sPLA2-III inh -16, FAS TE block 8 and ADAM10 inh inactive.
`Cc1cc2c(C(C)C)c(O)c(O)c(C=O)c2c(O)c1-c1c(C)cc2c(C(C)C)c(O)c(O)c(C=O)c2c1O` gave ADAM17 inh 12*, sPLA2-III inh 9, FAS TE block 48 and ADAM10 inh 41*.
`C=CCn1c(O)c(C(C)=Nc2cccc(C(F)(F)F)c2)c(=O)[nH]c1=O` gave ADAM17 inh -4, NR3A LBD binder 12*, sPLA2-III inh 5, FAS TE block 1 and ADAM10 inh -7.
`O=C(NC1CN2CCC1CC2)c1cc(-c2ccc(Cl)cc2)nc2ccccc12` (stereo unspecified) gave ADAM17 inh -22, sPLA2-III inh -10 and ADAM10 inh -80.
`S=P(NCCSCc1ccccc1)(N1CC1)N1CC1` gave ADAM17 inh -1, NR3A LBD binder 2, sPLA2-III inh 6, FAS TE block -22 and ADAM10 inh -5.
CCOC(=O)CC[C@@H]1CC[C@]2(CCCN(Cc3ccccn3)C2)O1 was read as ADAM17 inh -3, sPLA2-III inh 10 and ADAM10 inh -4.
Screening O=C(Nc1cccc(C(F)(F)F)c1)c1cccn(Cc2ccc3c(c2)OC(F)(F)O3)c1=O returned ADAM17 inh -2, NR3A LBD binder 25*, sPLA2-III inh -5, FAS TE block 36 and ADAM10 inh 0.
Screening Nc1c(C(=O)OCc2ccccc2)c2nc3ccccc3nc2n1Cc1cccs1 returned ADAM17 inh -248, NR3A LBD binder 14*, sPLA2-III inh -17, FAS TE block 16 and ADAM10 inh inactive.
Screening c1ccc2c(c1)[nH]c1cnccc12 returned ADAM17 inh -183, NR3A LBD binder 14*, sPLA2-III inh -7, FAS TE block -4 and ADAM10 inh inactive.
Screening COc1ccc(-n2nnnc2C(c2ccccc2)N2CCC(n3c(=O)[nH]c4ccccc43)CC2)cc1 (stereo unspecified) returned ADAM17 inh -1, sPLA2-III inh -2, FAS TE block 25 and ADAM10 inh 2.
`COc1ccc(-c2cc(=NCC(=O)O)c3ccccc3o2)cc1` gave NR3A LBD binder 13* and FAS TE block -3.
Screening O=C(O)C(Br)Br returned ADAM17 inh -2, sPLA2-III inh 0 and ADAM10 inh -6.
NS(=O)(=O)c1ccc(N=Nc2c(O)[nH]c(=S)[nH]c2=O)cc1 was read as ADAM17 inh -2, NR3A LBD binder 0, sPLA2-III inh 14, FAS TE block 0 and ADAM10 inh -9.
For CN(C)C(=S)SSC(=S)N(C)C the results were ADAM17 inh -4, NR3A LBD binder 19*, sPLA2-III inh 5, FAS TE block -7 and ADAM10 inh -5.
`CC(C)(C)NC(=O)CN1C(=O)[C@@H](Cc2c[nH]c3ccccc23)N=C(c2ccccc2)c2ccccc21` gave ADAM17 inh 4, sPLA2-III inh -86 and ADAM10 inh 7.
`Cc1c(N=Nc2c(O)n(Cc3ccccc3)c(=O)[nH]c2=O)c(=O)n(-c2ccccc2)n1C` gave ADAM17 inh 1, NR3A LBD binder 15*, sPLA2-III inh -5, FAS TE block -13 and ADAM10 inh -1.
NCc1cc(=O)[nH]o1 was read as ADAM17 inh 0, NR3A LBD binder 1, sPLA2-III inh 2, FAS TE block -4 and ADAM10 inh -1.
`Oc1cc(O)cc(/C=C/c2ccc(O)cc2O)c1` gave NR3A LBD binder 11* and FAS TE block -9.

Screening results deposited in PubChem by several laboratories.
